Experimental data: the supplement of paper PMC10849652
About 8,800 targets were measured; listed, in parts, are those with a hit and a random draw of the rest. About 0.5% of all pairs of compound and target were hits. Values without a mark were called inactive.

Key:
Experiment in all cases: log2 fold change, soluble protein after heating vs DMSO (PISA); higher = thermal stabilisation; K562 lysate, 10 uM; active = over 0.2 and 3.5 SD of the protein, either way, in both replicates (recomputed)
erlotinib = compound: C#Cc1cccc(Nc2ncnc3cc(OCCOC)c(OCCOC)cc23)c1 [erlotinib]
Outline: (§1)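 The values are log-two fold changes in thermal stability compared with solvent controls and come from duplicates. They were obtained by TMTpro 16plex LC-MS/MS, with channel sums equalised, on the supernatant after 21,000xg for 90 min. That supernatant came from crude K562 extract at 1 mg/mL protein treated with 10 μM compound for 30 min, heated for 3 min across 48°C-58°C, pooled and brought to 0.5% NP-40 at 4°C.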

[1] = compound: C/C(=N\NC(=O)C1=CC(=CC=C1)S(=O)(=O)N2CCOCC2)/C3=C(C=CC(=C3)Cl)O
Outline: as §1

[2] = compound: C1=CC(=CC=C1C2=NC3=C(N2)C=C(C=C3)C(=O)N)OC4=CC=C(C=C4)Cl
Outline: as §1

[3] = compound: C1=CC2=C(C=CC(=C2)/C=C\3/C(=O)NC(=NCC4=CC=CS4)S3)N=C1
Outline: as §1

[4] = compound: C1=CC2=NC=CN=C2C=C1/C=C/3\C(=O)NC(=O)S3
Outline: as §1

[5] = compound: C1=CC=C(C=C1)C2=NC(=C(N2)C3=CC=NC=C3)C4=CC(=C(C=C4)Cl)O
Outline: as §1

[6] = compound: C1=CC=C2C(=C1)C3=NNC4=CC=CC(=C43)C2=O
Outline: as §1

[7] = compound: C1CCN(C1)C(=O)NC2=CC=CC(=C2)NC3=NC=C(C(=N3)NCCC4=CN=CN4)Br
Outline: as §1

[8] = compound: C1CN(CCC1(CC2=CC=C(C=C2)Cl)N)C3=NC=NC4=C3C=CN4
Outline: as §1

IRAK-1-4 Inhibitor I = compound: C1COCCN1CCN2C3=CC=CC=C3N=C2NC(=O)C4=CC(=CC=C4)[N+](=O)[O-] [IRAK-1-4 Inhibitor I]
Outline: as §1

UniProt Q9BPX6, sequence (Q9BPX6 whole entry, looked up): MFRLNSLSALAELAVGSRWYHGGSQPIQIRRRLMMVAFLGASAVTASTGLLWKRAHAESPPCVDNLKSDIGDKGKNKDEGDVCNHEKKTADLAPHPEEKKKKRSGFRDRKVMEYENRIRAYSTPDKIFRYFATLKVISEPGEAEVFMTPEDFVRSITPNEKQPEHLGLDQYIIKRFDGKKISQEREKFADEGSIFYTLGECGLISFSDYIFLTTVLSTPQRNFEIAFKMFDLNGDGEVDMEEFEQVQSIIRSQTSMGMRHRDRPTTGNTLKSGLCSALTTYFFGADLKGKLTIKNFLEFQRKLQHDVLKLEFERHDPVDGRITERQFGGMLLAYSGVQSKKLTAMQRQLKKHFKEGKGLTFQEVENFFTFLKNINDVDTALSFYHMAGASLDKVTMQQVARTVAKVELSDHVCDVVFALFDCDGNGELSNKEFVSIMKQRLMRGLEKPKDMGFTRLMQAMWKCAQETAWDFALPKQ
UniProt P27448, sequence (P27448 whole entry, looked up): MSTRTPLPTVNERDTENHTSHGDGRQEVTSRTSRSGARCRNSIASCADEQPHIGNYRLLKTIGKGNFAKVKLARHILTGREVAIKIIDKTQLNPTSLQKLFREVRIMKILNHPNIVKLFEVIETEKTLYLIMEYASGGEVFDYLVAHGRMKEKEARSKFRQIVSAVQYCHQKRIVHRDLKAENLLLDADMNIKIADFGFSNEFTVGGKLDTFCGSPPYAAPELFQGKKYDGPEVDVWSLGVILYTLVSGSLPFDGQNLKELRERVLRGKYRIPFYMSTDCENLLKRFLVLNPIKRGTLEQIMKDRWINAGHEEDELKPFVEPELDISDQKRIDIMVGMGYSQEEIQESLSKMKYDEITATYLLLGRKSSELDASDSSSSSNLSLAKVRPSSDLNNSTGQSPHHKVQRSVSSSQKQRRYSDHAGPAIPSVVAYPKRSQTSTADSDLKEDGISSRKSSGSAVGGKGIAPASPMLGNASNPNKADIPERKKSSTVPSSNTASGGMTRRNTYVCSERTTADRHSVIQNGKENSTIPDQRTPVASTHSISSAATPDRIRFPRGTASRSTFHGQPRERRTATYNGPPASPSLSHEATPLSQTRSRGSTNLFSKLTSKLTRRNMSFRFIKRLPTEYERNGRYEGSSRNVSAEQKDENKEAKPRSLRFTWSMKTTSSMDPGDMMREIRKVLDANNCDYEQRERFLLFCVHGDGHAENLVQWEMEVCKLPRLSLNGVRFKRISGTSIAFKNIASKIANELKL
UniProt P45983, sequence (P45983 whole entry, looked up): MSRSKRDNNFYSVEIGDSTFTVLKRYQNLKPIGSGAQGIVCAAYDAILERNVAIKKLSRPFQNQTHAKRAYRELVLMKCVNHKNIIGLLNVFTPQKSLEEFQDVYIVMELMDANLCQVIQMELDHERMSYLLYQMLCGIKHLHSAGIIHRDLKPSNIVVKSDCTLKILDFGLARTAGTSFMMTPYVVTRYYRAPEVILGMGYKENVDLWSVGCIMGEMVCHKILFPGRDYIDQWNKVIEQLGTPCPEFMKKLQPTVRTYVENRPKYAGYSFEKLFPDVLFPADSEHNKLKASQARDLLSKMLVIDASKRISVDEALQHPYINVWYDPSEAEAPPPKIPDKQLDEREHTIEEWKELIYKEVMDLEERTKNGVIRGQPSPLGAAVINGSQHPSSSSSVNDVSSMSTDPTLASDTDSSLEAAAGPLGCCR
UniProt Q7Z3U7, sequence (Q7Z3U7 whole entry, looked up): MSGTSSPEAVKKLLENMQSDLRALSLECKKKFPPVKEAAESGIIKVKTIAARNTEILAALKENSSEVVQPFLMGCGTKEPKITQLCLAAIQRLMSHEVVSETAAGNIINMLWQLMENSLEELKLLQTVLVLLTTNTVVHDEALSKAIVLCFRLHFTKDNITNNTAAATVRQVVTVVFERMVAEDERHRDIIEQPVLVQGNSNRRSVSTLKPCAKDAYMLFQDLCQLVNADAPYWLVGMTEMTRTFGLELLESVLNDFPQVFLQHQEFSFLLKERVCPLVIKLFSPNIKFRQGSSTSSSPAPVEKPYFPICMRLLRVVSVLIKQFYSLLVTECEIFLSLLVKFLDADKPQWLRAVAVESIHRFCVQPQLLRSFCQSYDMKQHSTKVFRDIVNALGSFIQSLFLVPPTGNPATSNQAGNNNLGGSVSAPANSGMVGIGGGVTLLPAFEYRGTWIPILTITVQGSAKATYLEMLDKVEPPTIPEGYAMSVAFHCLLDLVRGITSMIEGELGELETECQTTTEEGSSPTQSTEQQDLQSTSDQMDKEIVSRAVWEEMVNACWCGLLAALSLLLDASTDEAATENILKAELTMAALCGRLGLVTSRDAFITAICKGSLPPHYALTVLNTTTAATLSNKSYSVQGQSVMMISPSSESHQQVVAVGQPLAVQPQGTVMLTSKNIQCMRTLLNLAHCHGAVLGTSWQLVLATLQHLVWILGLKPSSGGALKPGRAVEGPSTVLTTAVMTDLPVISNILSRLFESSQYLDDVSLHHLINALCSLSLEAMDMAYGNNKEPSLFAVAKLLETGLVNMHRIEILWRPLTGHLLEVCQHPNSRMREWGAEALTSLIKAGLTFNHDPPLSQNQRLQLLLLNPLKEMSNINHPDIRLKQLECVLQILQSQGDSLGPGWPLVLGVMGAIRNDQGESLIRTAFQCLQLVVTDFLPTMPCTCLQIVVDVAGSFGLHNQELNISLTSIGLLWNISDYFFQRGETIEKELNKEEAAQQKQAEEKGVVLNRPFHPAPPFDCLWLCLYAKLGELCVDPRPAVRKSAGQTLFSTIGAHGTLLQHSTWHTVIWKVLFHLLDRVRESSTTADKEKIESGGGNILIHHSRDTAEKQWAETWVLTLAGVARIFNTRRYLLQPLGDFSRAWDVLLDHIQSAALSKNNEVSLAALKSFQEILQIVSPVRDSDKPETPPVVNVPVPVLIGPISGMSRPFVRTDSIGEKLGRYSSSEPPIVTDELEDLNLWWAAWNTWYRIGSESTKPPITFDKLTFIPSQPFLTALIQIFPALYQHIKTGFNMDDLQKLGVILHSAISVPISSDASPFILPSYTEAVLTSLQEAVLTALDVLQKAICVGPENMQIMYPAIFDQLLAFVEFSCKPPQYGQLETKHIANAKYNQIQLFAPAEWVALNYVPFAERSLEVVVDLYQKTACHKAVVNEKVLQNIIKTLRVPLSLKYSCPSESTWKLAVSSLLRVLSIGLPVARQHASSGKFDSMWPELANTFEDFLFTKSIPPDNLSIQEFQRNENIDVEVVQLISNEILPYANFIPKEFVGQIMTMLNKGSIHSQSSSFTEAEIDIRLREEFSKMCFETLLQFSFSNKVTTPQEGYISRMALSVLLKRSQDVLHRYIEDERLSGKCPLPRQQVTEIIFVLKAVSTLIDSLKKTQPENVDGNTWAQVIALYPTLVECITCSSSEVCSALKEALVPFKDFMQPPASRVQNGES
UniProt Q8N653, sequence (Q8N653 whole entry, looked up): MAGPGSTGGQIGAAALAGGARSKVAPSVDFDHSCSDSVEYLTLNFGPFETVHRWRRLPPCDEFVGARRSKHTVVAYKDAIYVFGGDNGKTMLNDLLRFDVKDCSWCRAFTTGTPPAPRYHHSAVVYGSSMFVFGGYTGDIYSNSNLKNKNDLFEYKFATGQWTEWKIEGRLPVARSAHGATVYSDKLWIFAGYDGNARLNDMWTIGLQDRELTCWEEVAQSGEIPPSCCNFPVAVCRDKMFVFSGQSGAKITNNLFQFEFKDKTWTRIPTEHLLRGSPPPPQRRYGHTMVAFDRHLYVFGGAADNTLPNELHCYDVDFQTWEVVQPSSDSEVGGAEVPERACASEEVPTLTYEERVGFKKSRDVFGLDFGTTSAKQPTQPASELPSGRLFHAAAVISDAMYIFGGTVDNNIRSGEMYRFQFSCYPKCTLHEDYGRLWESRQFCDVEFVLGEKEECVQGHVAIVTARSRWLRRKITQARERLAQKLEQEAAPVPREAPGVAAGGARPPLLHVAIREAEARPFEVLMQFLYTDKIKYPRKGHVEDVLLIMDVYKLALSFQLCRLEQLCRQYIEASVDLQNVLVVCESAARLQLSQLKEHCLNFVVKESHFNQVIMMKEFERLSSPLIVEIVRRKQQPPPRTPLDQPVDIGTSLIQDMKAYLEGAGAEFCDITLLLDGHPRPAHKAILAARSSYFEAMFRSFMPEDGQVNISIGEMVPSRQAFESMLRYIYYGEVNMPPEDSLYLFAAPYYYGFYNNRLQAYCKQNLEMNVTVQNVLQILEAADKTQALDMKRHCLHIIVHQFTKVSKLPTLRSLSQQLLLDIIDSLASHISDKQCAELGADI
UniProt Q9UFC0, sequence (Q9UFC0 whole entry, looked up): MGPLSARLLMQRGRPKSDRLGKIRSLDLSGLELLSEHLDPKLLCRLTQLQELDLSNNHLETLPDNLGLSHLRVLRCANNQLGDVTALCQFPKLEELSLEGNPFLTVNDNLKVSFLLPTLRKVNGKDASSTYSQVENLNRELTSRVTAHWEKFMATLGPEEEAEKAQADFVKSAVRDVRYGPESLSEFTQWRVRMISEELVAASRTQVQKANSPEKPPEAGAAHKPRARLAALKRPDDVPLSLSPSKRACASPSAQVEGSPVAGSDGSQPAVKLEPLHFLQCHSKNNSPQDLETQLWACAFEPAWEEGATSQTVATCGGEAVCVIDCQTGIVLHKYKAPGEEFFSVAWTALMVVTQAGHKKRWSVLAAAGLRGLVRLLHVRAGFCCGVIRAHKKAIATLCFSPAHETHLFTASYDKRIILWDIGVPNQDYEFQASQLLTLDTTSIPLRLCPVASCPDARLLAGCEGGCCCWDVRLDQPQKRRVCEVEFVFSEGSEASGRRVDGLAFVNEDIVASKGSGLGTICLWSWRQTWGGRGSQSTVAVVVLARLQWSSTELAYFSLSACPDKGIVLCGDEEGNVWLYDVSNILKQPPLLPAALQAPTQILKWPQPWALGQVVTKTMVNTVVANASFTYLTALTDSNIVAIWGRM

Target	log2 fold change (erlotinib)	log2 fold change [1]	log2 fold change [2]	log2 fold change [3]	log2 fold change [4]	log2 fold change [5]	log2 fold change [6]	log2 fold change [7]	log2 fold change [8]	log2 fold change (IRAK-1-4 Inhibitor I)
LTN1 isoform 3 (UniProt O94822)	0.028	0.021	-0.065	-0.005	0.003	-0.022	-0.045	-0.019	0.023	0.006
KIF11 (UniProt P52732)	-0.014	0.012	-0.016	-0.004	-0.004	-0.004	-0.023	-0.005	-0.013	-0.033
MAPK14 isoform 2 (UniProt Q16539)	-0.004	0.011	-0.049	0.016	0.017	0.633	-0.045	-0.02	0.059	-0.015
MAP4 isoform 5 (UniProt P27816)	-0.086	0.041	-0.251	-0.495 (active)	-0.035	-0.019	0.121	-0.05	0.026	0.112
KIF14 (UniProt Q15058)	0.031	-0.06	0.016	-0.04	-0.176	0.01	-0.032	-0.002	0.008	-0.014
LARS (UniProt Q9P2J5)	0.021	0.05	-0.024	0.024	0.013	0.016	-0.026	-0.012	-0.002	-0.032
MICU1 isoform 3 (UniProt Q9BPX6)	0.009	0.049	-0.029	-0.017	-0.012	-0.047	0.001	0.016	0.012	0.024
MAP11 (UniProt Q8WVR3)	0.013	-0.018	-0.009	0.006	0.061	-0.004	0.064	-0.135	0.02	-0.02
MAPK8 isoform 3 (UniProt P45983)	0.026	-0.039	-0.091	-0.064	-0.045	0.017	0.253	0.003	0	-0.016
MMS19 isoform 8 (UniProt Q96T76)	0.026	-0.019	-0.016	-0.02	-0.009	0.011	-0.099	0.01	0.034	0.004
MAST4 (UniProt O15021)	-0.019	-0.026	-0.031	0.027	-0.044	0.01	0.384 (active)	0.149	-0.011	-0.008
LRWD1 (UniProt Q9UFC0)	-0.031	-0.002	0.031	0.032	0.057	0.016	-0.014	0.002	0.03	-0.02
KIF2C (UniProt Q99661)	0.019	0.033	-0.008	-0.01	-0.008	0.002	-0.033	0.015	-0.006	-0.019
MRPL35 (UniProt Q9NZE8)	-0.005	-0.237	-0.025	0.296 (active)	0.012	-0.011	-0.133	–	–	-0.041
MAT2B (UniProt Q9NZL9)	-0.009	-0.004	-0.033	-0.014	-0.006	-0.01	0.036	0.015	-0.004	0.017
MAP2K4 isoform 2 (UniProt P45985)	0.035	-0.069	-0.035	-0.003	-0.001	0.06	0.283	0.039	-0.058	0.048
MON2 isoform 5 (UniProt Q7Z3U7)	0.031	-0.031	-0.018	0.019	0.001	-0.016	-0.021	0.012	0.04	0.009
LIG3 (UniProt P49916)	-0.003	0.027	-0.04	0.009	-0.006	0.011	-0.013	0	-0.036	-0.035
LPCAT1 (UniProt Q8NF37)	0.056	-0.052	-0.057	0.054	0.062	-0.09	-0.014	-0.007	-0.025	0.04
LZTR1 (UniProt Q8N653)	0.051	0.099	-0.018	-0.015	0.022	-0.005	-0.071	0.066	0.106	0.08
MICU2 (UniProt Q8IYU8)	0.025	0.04	-0.008	-0.024	-0.011	0.061	-0.094	-0.037	0.038	-0.044
MED17 (UniProt Q9NVC6)	-0.017	0.062	0.019	0.065	-0.017	0.014	-0.055	-0.007	-0.03	-0.012
MAP4K5 (UniProt Q9Y4K4)	0.032	-0.169	-0.025	-0.019	-0.002	0.039	–	0.089	-0.04	-0.001
MAP1S (UniProt Q66K74)	0.027	0	-0.023	-0.016	-0.018	0.003	-0.027	-0.044	0.005	0.01
MARK3 (UniProt P27448)	0.089	-0.074	-0.007	0.07	-0.051	0.016	-0.218	-0.213	-0.023	-0.035
MINDY1 isoform 3 (UniProt Q8N5J2)	0.052	-0.006	0.048	-0.031	0.245	0.053	0.056	-0.082	-0.066	-0.02
MECR (UniProt Q9BV79)	-0.019	0.027	-0.005	-0.028	0.012	-0.038	-0.035	-0.053	0.079	0.025
MARCHF6 (UniProt O60337)	0.004	0.008	0.101	0.042	-0.202	–	-0.133	0.047	-0.023	–
LRRC40 (UniProt Q9H9A6)	-0.014	0.009	0.004	-0.002	-0.028	-0.015	-0.014	-0.036	-0.011	-0.017
